TGFb SMAD3 inh: inhibitors of TGF-b signaling; HepG2 CAGA-GFP TGF-b/SMAD3 reporter, GFP fluorescence, 18 h; TGF-beta stimulated, 500 pg/mL final; 410,000 tested, 1.2% active; Potency, µM (highest dose often 46.1 µM), for inactives: at the top dose activity, negative = inhibition, usual class: inhibitors; AID 588855; note: potency is the fitted concentration of half-maximal effect; % is set by controls: 0 for no effect and ±100 for the full control effect; nearly all actives have a fitted effect of over 65% in size
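Using HEPG2 CAGA-GFP reporter cells at 1000 cells/well, we pinned test compounds, stimulated with recombinant TGF-beta (500 pg/mL final) and measured total well GFP after 18 h.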
TDP1 inh: blocks human tyrosyl-DNA phosphodiesterase 1; Q9NUW8; recombinant TDP1, AlphaScreen DNA substrate cleavage; Potency, µM (top dose mostly 130 µM), without a hit: top-dose activity change, negative = inhibition, most hits filed as inhibitors; 350,000 tested, 0.28% active; AID 485290; note: potency is the fitted concentration of half-maximal effect; % is set by controls: 0 for no effect and ±100 for the full control effect; nearly all actives have a fitted effect of over 40% in size
Target sequence (Q9NUW8 whole entry, looked up): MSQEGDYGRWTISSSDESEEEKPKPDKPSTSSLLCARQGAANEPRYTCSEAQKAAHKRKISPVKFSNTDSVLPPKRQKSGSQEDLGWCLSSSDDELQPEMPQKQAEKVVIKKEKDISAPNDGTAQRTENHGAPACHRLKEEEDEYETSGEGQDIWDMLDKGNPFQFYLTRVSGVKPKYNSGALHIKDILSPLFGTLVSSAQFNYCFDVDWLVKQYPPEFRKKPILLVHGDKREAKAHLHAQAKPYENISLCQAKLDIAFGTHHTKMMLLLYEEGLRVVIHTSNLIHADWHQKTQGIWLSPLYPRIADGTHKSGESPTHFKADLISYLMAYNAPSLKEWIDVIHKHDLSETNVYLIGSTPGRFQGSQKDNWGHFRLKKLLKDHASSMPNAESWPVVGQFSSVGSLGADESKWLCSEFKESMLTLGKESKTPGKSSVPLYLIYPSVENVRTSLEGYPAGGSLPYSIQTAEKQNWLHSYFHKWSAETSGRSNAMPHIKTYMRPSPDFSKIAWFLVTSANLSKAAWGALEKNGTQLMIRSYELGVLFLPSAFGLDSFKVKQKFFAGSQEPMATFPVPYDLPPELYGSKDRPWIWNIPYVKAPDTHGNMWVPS
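Enzyme-compound mixtures sat 15 min at room temperature, followed by a 5 min reaction with 15 nM final substrate and 10 min with AlphaScreen beads. Recombinant human Tdp1 was used at 1 nM final.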
HepG2 viability: HepG2 cytotoxicity, counter-screen for TGF-b inhibitors | 410,000 tested, 0.76% active | Potency, µM (series often up to 46.1 µM), for inactives: at the highest dose activity change, negative = cytotoxicity, hits mostly cytotoxic | HepG2 CAGA-GFP viability, ATP luminescence, 18 h; note: potency is the fitted concentration of half-maximal effect
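HepG2 CAGA-GFP cells (1000/well, DMEM with 1% FBS) received compound, then TGF-beta at 500 pg/mL final, and were incubated 18 hours at 37 degrees C. Viability was read by CellTiter-Glo luminescence. Media-only wells were set as complete cell-killing and DMSO as no toxicity.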
IL-1B inflam inh: blocks inflammasome-driven IL-1 beta release; activity change, % at 57.5 µM; THP-1 LPS/ATP IL-1B secretion, AlphaLISA, 16 h; active compounds read low; 360,000 tested, 4.7% active; in the data active = activity change below about -50%; inconclusive = mostly about -30% to -49%; note: % is set by controls: 0 for no effect and ±100 for the full control effect
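Secreted IL-1B measured by AlphaLISA bead assay after 16 h compound exposure of THP-1 cells; compounds (final up to 57.5 uM) added 1 h before LPS (250 ng/mL) and ATP (1.25 mM) stimulation; lower signal means less secretion.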
DT40 TDP1 CPT: DT40-hTDP1 cell growth loss with CPT | chicken DT40 Tdp1-/-;hTDP1 cells + 20 nM CPT, ATP luminescence, 48 h | Potency, µM (top dose mostly 46.2 µM), for inactives: at the top dose activity change, negative = growth inhibition, hits mostly inhibitors | AID 686979 | 420,000 tested, 12% active; note: potency is the fitted concentration of half-maximal effect; % is set by controls: 0 for no effect and ±100 for the full control effect; nearly all actives have a fitted effect of over 55% in size
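Chicken DT40 Tdp1-/- cells stably complemented with human TDP1 were seeded at 400 cells/well in medium containing 20 nM camptothecin, exposed to pin-transferred compounds, and grown at 37 °C for at least 48 hr. Viability was read as ATP luminescence.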
TDP1 cell noCPT: qHTS for Inhibitors of human tyrosyl-DNA phosphodiesterase 1 (TDP1): qHTS in cells in absence of CPT | DT40 Tdp1-/- hTDP1 cells, no CPT, ATP luminescence, 48 h | Potency, µM (top dose mostly 46.2 µM), inactives show top-dose activity change, negative = growth inhibition, actives largely listed as inhibitors | 420,000 tested, 15% active; note: potency is the fitted concentration of half-maximal effect; % is set by controls: 0 for no effect and ±100 for the full control effect; nearly all actives have a fitted effect of over 55% in size
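Chicken DT40 Tdp1-/- cells complemented with human TDP1, screened without camptothecin (DMSO vehicle only), 400 cells/well. Compounds pin-transferred, cells incubated at 37 °C for at least 48 hr. Growth read as ATP-dependent luminescence (CellTiter-Glo, 30 min at RT).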
* hit, by the source's call. Shown are actives, neighbours in structure and some others; about 18% of the full set was active somewhere. Unless noted, calls come from the whole dose curve; as a rule, active = well fitted curve in the direction sought with a large enough effect; inconclusive = small, poorly fitted or top-dose-only effect, or another doubt; inactive = no such curve, though single readings can be large; an effect the other way counts as inactive or inconclusive.

What do the screens show for `Cc1ccc(Nc2nc3ccccc3c3nncn23)cc1C`?
TGFb SMAD3 inh: -15.7%; TDP1 inh: 10.0%; HepG2 viability: -24.0%; DT40 TDP1 CPT: 8.2µM*; TDP1 cell noCPT: 16.4µM*

What do the screens show for `C[C@H](CO)N1C[C@H](C)[C@@H](CN(C)Cc2ccc(-c3ccccc3)cc2)Oc2c(NC(=O)Nc3ccc(C(F)(F)F)cc3)cccc2C1=O`?
TGFb SMAD3 inh: 7.9%; TDP1 inh: -12.2%; HepG2 viability: -0.1%; IL-1B inflam inh: 22.7; DT40 TDP1 CPT: 8.2µM*; TDP1 cell noCPT: inconclusive

Results for COc1cc2c(cc1OC)C(C)N(C(C)=O)CC2 (stereo not given) ?
TGFb SMAD3 inh: 1.8%; TDP1 inh: 0.0%; HepG2 viability: -1.1%; IL-1B inflam inh: 10.6; DT40 TDP1 CPT: -4.9%; TDP1 cell noCPT: 1.1%

How did Cc1ccc(Cl)cc1-n1ncc2c(N3CCC(C)CC3)ncnc21 do in these assays?
TGFb SMAD3 inh: -25.4%; TDP1 inh: 2.6%; HepG2 viability: -52.9%; DT40 TDP1 CPT: 23.1µM*; TDP1 cell noCPT: 9.2µM*

Results for C#CC(C)OCC1CNC(=S)O1 (stereo not given) ?
TGFb SMAD3 inh: -2.2%; HepG2 viability: 0.6%; IL-1B inflam inh: 2.2; DT40 TDP1 CPT: 0.9%; TDP1 cell noCPT: -6.8%

What do the screens show for `COc1ccccc1CN1C[C@@H]2C[C@@H](c3ccccc3C)N3CCC[C@@]23C1=O`?
TGFb SMAD3 inh: -24.5%; TDP1 inh: 2.7%; HepG2 viability: -71.3%; IL-1B inflam inh: -19.0; DT40 TDP1 CPT: inconclusive; TDP1 cell noCPT: 29.1µM*

What do the screens show for `O=S(=O)(Nc1ccc2c(c1)nc1n2CCN(Cc2ccccc2)C1)c1ccc(Cl)cc1`?
TGFb SMAD3 inh: -6.7%; TDP1 inh: 8.3%; HepG2 viability: -17.1%; IL-1B inflam inh: -55.0*; DT40 TDP1 CPT: 18.4µM*; TDP1 cell noCPT: 14.6µM*

What do the screens show for `CC(=O)Oc1ccc2nc(/C=C/c3ccccc3)oc(=O)c2c1`?
TGFb SMAD3 inh: 22.6%; HepG2 viability: 5.2%; IL-1B inflam inh: 1.5; DT40 TDP1 CPT: 3.1%; TDP1 cell noCPT: -2.1%

Results for O=C(NNC(=O)c1ccccc1-c1ccccc1C(=O)O)c1ccccc1 ?
TGFb SMAD3 inh: 19.4%; TDP1 inh: -2.6%; HepG2 viability: -0.2%; IL-1B inflam inh: -3.3; DT40 TDP1 CPT: 2.2%; TDP1 cell noCPT: 10.7%

Results for Cc1cccc2sc(N(CCCN(C)C)C(=O)c3ccc(C(=O)c4ccccc4)cc3)nc12 ?
TGFb SMAD3 inh: inconclusive; TDP1 inh: 11.5%; HepG2 viability: -84.0%; IL-1B inflam inh: -8.5; DT40 TDP1 CPT: inconclusive; TDP1 cell noCPT: inconclusive

What do the screens show for `Cc1ccc(C(=O)c2oc3ccccc3c2NC(=O)C(C)Oc2ccccc2Cl)cc1` (stereo not given)?
TGFb SMAD3 inh: 0.4%; TDP1 inh: 0.0%; HepG2 viability: 1.6%; DT40 TDP1 CPT: -26.5%; TDP1 cell noCPT: -27.4%

How did COCC(=O)N1CCC2(CC1)CCN(C(c1ccccc1)c1ccccc1)CC2 do in these assays?
DT40 TDP1 CPT: -1.8%; TDP1 cell noCPT: -13.8%

Results for CNC(=O)c1ccc(NC(=O)Nc2ccccc2)cc1 ?
TGFb SMAD3 inh: 0.3%; HepG2 viability: -46.7%; IL-1B inflam inh: 3.5; DT40 TDP1 CPT: -1.0%; TDP1 cell noCPT: inconclusive
